About 83,000 compounds went through this panel and 20% of them were active in at least one assay; those are over-represented in the sample as a whole.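 Step 1: grow cells in 96-well plates. Step 2: add test compound at a single concentration. Step 3: incubate 48 h. Step 4: record percent growth.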 The source made the active and inactive calls. How the source made its calls: active means growth percent below 10; inactive means the rest.
Tests used:
Experiment in all cases: NCI-60 one-dose screen, 48 h (100 = growth as untreated, 0 = no growth, -100 = all killed)
Conditions in all cases: 10 µM unless noted
T-47D breast = tested on: T-47D breast
BT-549 breast = tested on: BT-549 breast
MDA-MB-435 melanoma = tested on: MDA-MB-435 melanoma
SW-620 colon = tested on: SW-620 colon
MCF7 breast = tested on: MCF7 breast
HCT-116 colon = tested on: HCT-116 colon
HCC-2998 colon = tested on: HCC-2998 colon
KM12 colon = tested on: KM12 colon

Measured: growth

Clc1ccc2nc3nc4ccc[nH]c4cc3c2c1
active: MCF7 breast 6.54%
inactive: T-47D breast 22% | BT-549 breast 97.7% | MDA-MB-435 melanoma 103% | SW-620 colon 102% | HCT-116 colon 96.9% | HCC-2998 colon 70.6% | KM12 colon 63%

N#C/C(=C\c1ccc(-c2cc(C(F)(F)F)ccc2Cl)o1)c1nc(-c2ccco2)cs1
inactive: T-47D breast 80.1% | BT-549 breast 114% | MDA-MB-435 melanoma 102% | SW-620 colon 103% | MCF7 breast 45.3% | HCT-116 colon 104% | HCC-2998 colon 104% | KM12 colon 99.9%

CCOC(=O)c1sc2nc(-c3cccc(O)c3)nc(N3CCOCC3)c2c1C
active: T-47D breast 5.33%
inactive: BT-549 breast 52.8% | MDA-MB-435 melanoma 63.5% | SW-620 colon 73.2% | MCF7 breast 55.5% | HCT-116 colon 68.1% | HCC-2998 colon 78.2% | KM12 colon 63.3%

N#Cc1c(-c2ccc(Cl)cc2)nc(NN=Cc2ccco2)nc1N1CCOCC1
inactive: T-47D breast 23.2% | BT-549 breast 58.5% | MDA-MB-435 melanoma 79.4% | SW-620 colon 82.2% | MCF7 breast 26.2% | HCT-116 colon 76.2% | HCC-2998 colon 74.8% | KM12 colon 95%

c1ccc(-c2c(-c3ccccc3)[n+](Cc3ccc4ccccc4c3)c(-c3ccc(-c4nc5ccccc5s4)cc3)n2Cc2ccc3ccccc3c2)cc1
active: T-47D breast -78.2% | BT-549 breast -87.5% | MDA-MB-435 melanoma -76.9% | SW-620 colon -78.3% | MCF7 breast -65.5% | HCT-116 colon -83.5% | HCC-2998 colon -93.8% | KM12 colon -88.1%

C=C(C)[C@@H]1CC[C@]2(C(N)=O)CC[C@]3(C)[C@H](CC[C@@H]4[C@@]5(C)C/C(=C/c6ccco6)C(=O)C(C)(C)[C@@H]5CC[C@]43C)[C@@H]12
inactive: T-47D breast 80% | BT-549 breast 108% | MDA-MB-435 melanoma 98% | SW-620 colon 105% | MCF7 breast 79.8% | HCT-116 colon 83.3% | HCC-2998 colon 117% | KM12 colon 97.6%

CC(C)(O)c1cn(CCCCN2C(=O)C(=O)c3ccccc32)nn1
inactive: T-47D breast 99.5% | BT-549 breast 110% | MDA-MB-435 melanoma 101% | SW-620 colon 99.6% | MCF7 breast 93.9% | HCT-116 colon 101% | HCC-2998 colon 103% | KM12 colon 101%

Cn1cc(C(=O)c2nc(-c3c[nH]c4ccc(F)cc34)no2)c2cc(F)ccc21
inactive: T-47D breast 92.1% | BT-549 breast 92.5% | MDA-MB-435 melanoma 64% | SW-620 colon 87.9% | MCF7 breast 58.1% | HCT-116 colon 99.8% | HCC-2998 colon 97.4% | KM12 colon 79.2%

COc1cc(/C=C/C(=O)Nc2cccnc2Nc2ccc(F)cc2)cc(OC)c1OC
inactive: T-47D breast 93.3% | BT-549 breast 92.3% | MDA-MB-435 melanoma 97.4% | SW-620 colon 106% | MCF7 breast 88.3% | HCT-116 colon 96.3% | HCC-2998 colon 109% | KM12 colon 96.8%

CC(=O)c1cc2c(N)c(C(=O)Nc3ccccc3)sc2nc1C
inactive: T-47D breast 99.5% | BT-549 breast 67.3% | SW-620 colon 69.4% | MCF7 breast 59.8% | HCT-116 colon 102% | HCC-2998 colon 79.4% | KM12 colon 75.1%
active: MDA-MB-435 melanoma -29.3%

O=C(CN1CCCCC1)Nc1ccc2oc(=O)ccc2c1
inactive: T-47D breast 103% | BT-549 breast 107% | MDA-MB-435 melanoma 113% | SW-620 colon 97.9% | MCF7 breast 96% | HCT-116 colon 101% | HCC-2998 colon 110% | KM12 colon 104%

Cn1cc(C(=O)c2nc(-c3c[nH]c4ccccc34)no2)c2ccccc21
inactive: T-47D breast 44.4% | BT-549 breast 69.7% | SW-620 colon 56.8% | MCF7 breast 20% | HCT-116 colon 47.1% | HCC-2998 colon 45.5% | KM12 colon 21.9%
active: MDA-MB-435 melanoma 7.96%

C=CCSSc1ncnc2c1ncn2C1OC(CO)C(O)C1O (stereo not drawn)
inactive: T-47D breast 24.3% | BT-549 breast 54.8% | MDA-MB-435 melanoma 22.5% | SW-620 colon 53.8% | HCT-116 colon 22.4% | HCC-2998 colon 35.1% | KM12 colon 37.1%
active: MCF7 breast 4.74%

COC(=O)c1ccc2oc(NC(=O)c3ccc(Nc4ccc([N+](=O)[O-])cc4C)c([N+](=O)[O-])c3)nc2c1
inactive: T-47D breast 96% | BT-549 breast 110% | MDA-MB-435 melanoma 100% | SW-620 colon 103% | MCF7 breast 97.6% | HCT-116 colon 106% | HCC-2998 colon 101% | KM12 colon 103%

COc1ccc(C2CC(c3ccc4ccccc4c3)=NN2/C=C2\SC(=S)N(NC(=O)Cc3ccccc3Nc3c(Cl)cccc3Cl)C2=O)cc1 (stereo not drawn)
active: MDA-MB-435 melanoma -49.8%
inactive: T-47D breast 19.2% | BT-549 breast 30% | SW-620 colon 22.6% | MCF7 breast 22.5% | HCT-116 colon 18.6% | HCC-2998 colon 31.2% | KM12 colon 16%

CNc1ccc(-c2cc(=O)oc3ccc(Cl)cc23)cc1
active: MDA-MB-435 melanoma -11.5%
inactive: T-47D breast 66.8% | BT-549 breast 21.8% | SW-620 colon 23.3% | MCF7 breast 18.3% | HCT-116 colon 10% | HCC-2998 colon 31.6% | KM12 colon 15%

CN(Cc1cc(Cl)cc(Cl)c1O)Cc1cc(Cl)cc(Cl)c1O
inactive: T-47D breast 76.4% | BT-549 breast 86.4% | MDA-MB-435 melanoma 68.2% | SW-620 colon 73.2% | MCF7 breast 67.6% | HCT-116 colon 58.9% | HCC-2998 colon 83.5% | KM12 colon 74.8%

COc1ccc(S(=O)(=O)N2CCN(C)CC2)cc1NC(=O)c1[nH]c(C)c2c1CCCCC2=O
inactive: T-47D breast 44.1% | BT-549 breast 90.4% | MDA-MB-435 melanoma 42.1% | SW-620 colon 70.7% | MCF7 breast 30% | HCT-116 colon 53.5% | HCC-2998 colon 64.4% | KM12 colon 64.7%

CNC(=O)c1cc(Oc2ccc(NC(=O)Nc3ccc(Cl)c(OC(F)(F)F)c3)c(F)c2)ccn1
inactive: BT-549 breast 60.4% | MDA-MB-435 melanoma 19.4% | SW-620 colon 43.1% | MCF7 breast 17.1% | HCT-116 colon 14% | HCC-2998 colon 39% | KM12 colon 13.3%
active: T-47D breast -2.82%

CCOC(=O)n1cc(-c2nonc2-c2cn(C)c3ncccc23)c2ccccc21
inactive: T-47D breast 15.2% | BT-549 breast 87.9% | MDA-MB-435 melanoma 50.2% | SW-620 colon 76.6% | MCF7 breast 35% | HCT-116 colon 80.4% | HCC-2998 colon 89.6% | KM12 colon 66.5%

Cc1ccc2c(C(C[N+](=O)[O-])c3ccccc3F)c(-c3ccccc3)[nH]c2c1 (stereo not drawn)
inactive: T-47D breast 29.3% | BT-549 breast 50% | SW-620 colon 19.7% | MCF7 breast 24.4% | HCT-116 colon 25.9% | HCC-2998 colon 73.9% | KM12 colon 23.3%
active: MDA-MB-435 melanoma -30.3%

Cn1cc(C(=O)c2nc(-c3c[nH]c4ccc(Br)cc34)no2)c2cc(F)ccc21
inactive: T-47D breast 89.7% | BT-549 breast 95.7% | MDA-MB-435 melanoma 100% | SW-620 colon 95.3% | MCF7 breast 82.1% | HCT-116 colon 104% | HCC-2998 colon 97.5% | KM12 colon 96.3%

C[n+]1ccccc1/C=C/c1ccc2cccc(O)c2n1
inactive: T-47D breast 97.6% | BT-549 breast 97.6% | MDA-MB-435 melanoma 114% | SW-620 colon 52.1% | MCF7 breast 97.3% | HCT-116 colon 97% | HCC-2998 colon 95.2% | KM12 colon 41.1%

O=c1ccccc(-c2ccc(Br)cc2)c1O
inactive: T-47D breast 26.7% | BT-549 breast 23.8% | MDA-MB-435 melanoma 25.8% | SW-620 colon 26.8% | MCF7 breast 14.3% | HCT-116 colon 18.6% | HCC-2998 colon 41.5% | KM12 colon 24.6%

COc1cccc(Nc2nc(SC)nc(-c3cccc([N+](=O)[O-])c3)c2C#N)c1
inactive: T-47D breast 62.4% | BT-549 breast 96.1% | MDA-MB-435 melanoma 80.9% | SW-620 colon 75% | MCF7 breast 72.9% | HCT-116 colon 28.2% | HCC-2998 colon 95.3% | KM12 colon 98.4%

O=C(Cc1ccccc1Nc1c(Cl)cccc1Cl)NN1C(=O)/C(=C/c2ccc(Br)cc2)SC1=S
inactive: T-47D breast 107% | BT-549 breast 105% | MDA-MB-435 melanoma 107% | SW-620 colon 98.5% | MCF7 breast 100% | HCT-116 colon 103% | HCC-2998 colon 106% | KM12 colon 107%

Cc1ccc2c(C(C[N+](=O)[O-])c3ccccc3)c(-c3ccccc3)[nH]c2c1 (stereo not drawn)
active: MDA-MB-435 melanoma -31% [9.5 µM]
inactive: T-47D breast 16.5% [9.5 µM] | BT-549 breast 47.5% [9.5 µM] | SW-620 colon 13.7% [9.5 µM] | MCF7 breast 15% [9.5 µM] | HCT-116 colon 24.4% [9.5 µM] | HCC-2998 colon 54.9% [9.5 µM] | KM12 colon 18.4% [9.5 µM]

CCCCC(=O)OCC1OC(n2cnc3c(=S)nc[nH]c32)C(OC(=O)CCCC)C1OC(=O)CCCC (stereo not drawn)
inactive: T-47D breast 36.1% | BT-549 breast 43.9% | MDA-MB-435 melanoma 29.4% | SW-620 colon 23.5% | MCF7 breast 20.2% | HCT-116 colon 27.3% | KM12 colon 36.1%
active: HCC-2998 colon -0.586%

CC1=NN(c2nc(-c3ccc(Cl)cc3)c(C#N)c(N3CCOCC3)n2)C(=O)C1
inactive: T-47D breast 93.3% | BT-549 breast 66.1% | MDA-MB-435 melanoma 87.8% | SW-620 colon 85.2% | MCF7 breast 94.4% | HCT-116 colon 94.3% | HCC-2998 colon 98.5% | KM12 colon 99.7%

Cn1c(=O)c2c(nc3n(-c4ccc(Cl)cc4Cl)c(Sc4nc(-c5ccccc5)c(C#N)c(=O)[nH]4)cn23)n(C)c1=O
inactive: T-47D breast 11.3% | BT-549 breast 72.6% | MDA-MB-435 melanoma 69.1% | SW-620 colon 30% | MCF7 breast 52.1% | HCT-116 colon 18.6% | HCC-2998 colon 78.3% | KM12 colon 84.9%

O=c1cc(/C(=C2/C=CC=N2)c2ccc[nH]2)c2cc(Cl)ccc2o1
inactive: T-47D breast 32% | BT-549 breast 52.1% | SW-620 colon 34.8% | MCF7 breast 70.9% | HCT-116 colon 44.2% | HCC-2998 colon 89.7% | KM12 colon 38.9%
active: MDA-MB-435 melanoma 9.82%
